Keap1-Nrf2 PPI = disrupts human Keap1 binding to Nrf2 peptide; Keap1 Kelch-Nrf2 peptide fluorescence polarization, 1536-well; inhibition, % at 9.4 µM; 340,000 compounds, 0.15% hits; AID 504523; in the data active = inhibition above about 12%;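 also: human Keap1 Kelch domain with fluorescein labeled Nrf2 9mer peptide probe; 0% = neutral control wells and 100% = peptide positive control; higher means more block of Keap1 binding to Nrf2 peptide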
Target sequence (Q14145 whole entry, looked up, the tested form may be a part): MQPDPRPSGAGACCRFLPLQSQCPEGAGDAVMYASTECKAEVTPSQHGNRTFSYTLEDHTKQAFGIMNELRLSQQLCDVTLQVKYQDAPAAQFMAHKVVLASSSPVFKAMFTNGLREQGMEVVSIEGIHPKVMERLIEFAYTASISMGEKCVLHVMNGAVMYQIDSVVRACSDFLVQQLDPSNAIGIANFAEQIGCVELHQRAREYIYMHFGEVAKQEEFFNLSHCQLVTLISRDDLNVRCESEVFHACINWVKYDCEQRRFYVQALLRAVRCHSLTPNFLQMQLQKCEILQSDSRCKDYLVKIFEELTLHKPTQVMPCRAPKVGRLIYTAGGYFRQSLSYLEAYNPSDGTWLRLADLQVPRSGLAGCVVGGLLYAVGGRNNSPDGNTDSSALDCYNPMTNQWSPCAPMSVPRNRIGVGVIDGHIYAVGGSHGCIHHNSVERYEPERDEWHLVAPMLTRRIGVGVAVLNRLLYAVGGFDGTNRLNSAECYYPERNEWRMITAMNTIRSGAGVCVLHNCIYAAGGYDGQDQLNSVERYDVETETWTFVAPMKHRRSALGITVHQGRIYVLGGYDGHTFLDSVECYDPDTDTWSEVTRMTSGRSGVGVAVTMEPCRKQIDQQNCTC
CRFBP-R2 agonist = CRF-BP/CRF-R2 complex agonism. activation, % at 13.2 µM. 350,000 compounds, 0.46% hits. HEK293 CRF-R2/CRF-BP, calcium dye fluorescence (FLIPR); percent of saturating CRF peptide response;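 active = activation of at least 50%, plus an integration ratio under a set limit after plate pattern correction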;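 also: plate controls were neutral control wells without compound for no effect and CRF at EC100 for full effect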
C-LANA FP = blocks KSHV LANA C-terminal domain binding to DNA; 340,000 compounds, 0.078% hits; inhibition, % at 9 µM; MBP-C-LANA/FAM-LBS DNA binding, fluorescence polarization; AID 504423;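 active = highest replicate inhibition at or above 60% at 9 µM, even if other replicates fall short; inactive = all replicates below 60% inhibition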;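 also: 0% = neutral control wells and 100% = 4 µM acridine orange control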
Cardiac RTF inh = cardiac RTF calcium desensitization | 340,000 compounds, 0.12% hits | P19429+P45379 | IANBD-labeled cardiac RTF, Ca2+ fluorescence | AID 493244 | inhibition, % at 7.15 µM;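 active = inhibition above the mean inhibition of all tested compounds plus 3 SD, cut at about 17% in these data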;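 also: assay run at fixed EC70 calcium of 1.6 mM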
cardiac RTF act = cardiac RTF calcium sensitization; IANBD-labeled TnC RTF fluorescence at EC20 calcium; 0% EC20 calcium, 100% full calcium; P19429+P45379; activation, % at 7.2 µM; 340,000 compounds, 0.24% hits;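 active = activation above the mean over all tested compounds plus 3 SD, cut at about 30% in these data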;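 also: rise in fluorescence read as greater calcium sensitivity of cardiac thin filaments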
CRFR2-BP antag = antagonists of CRF-binding protein/CRF-R2 receptor complex; HEK293 CRF-R2/CRF-BP, CRF-induced calcium fluorescence; 350,000 compounds, 0.59% hits; inhibition, % at 11.8 µM; AID 588475;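 active = inhibition of the ligand-induced calcium signal above about 50% at the single tested concentration, limit read from the data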
RTF Ca inh conf = cardiac RTF calcium sensitivity inhibition, confirmation | shares compounds with Cardiac RTF inh | reconstituted cardiac thin filaments, calcium sensitivity fluorescence | inhibition, % at 7.15 µM | 360 compounds, 8% hits | AID 504635; in the data active = inhibition above about 18%
* = called active by the depositor; / = not tested or not shown. A selection: hits, their analogues and other compounds. The true share with any hit is near 1.3%.

SMILES	Keap1-Nrf2 PPI	CRFBP-R2 agonist	C-LANA FP	Cardiac RTF inh	cardiac RTF act	CRFR2-BP antag	RTF Ca inh conf
O=C(O)c1cc(O)c2c(c1)[C@@H]([C@H]1c3cc(C(=O)O)cc(O)c3C(=O)c3c(O[C@@H]4O[C@H](CO)[C@@H](O)[C@H](O)[C@H]4O)cccc31)c1cccc(OC3O[C@H](CO)[C@@H](O)[C@H](O)[C@H]3O)c1C2=O (some centres undefined)	-2	-2	9	59*	-39	3	112*
O=C(c1ccc(=O)oc1)N1CCCc2ccccc21	-1	4	79*	12	-7	-16	/
CCC(C)(C)C1CCc2[nH]nc(C(=O)NC3CCCCC3)c2C1 (centres undefined)	4	-2	0	7	-5	-24	/
COCCn1c(SCC(=O)Nc2ccc(NC(C)=O)cc2)nc2c([nH]c3ccccc32)c1=O	-1	0	1	19*	0	2	-5
COc1cc(S(=O)(=O)N2CCN(C)CC2)c(OC)cc1Br	-1	-1	0	-1	1	-4	/
CCOC(=O)c1ccc(NC(=O)Cn2nnc(-c3ccc(F)cc3)n2)cc1	-4	-1	3	-10	4	9	/
CN(C)CCP(=O)(c1ccccc1)c1ccccc1	-4	0	0	1	5	8	/
CC1(C)C(/C=C/C=C/C=C/C=C2\N(CCCCS(=O)(=O)O)c3ccc4ccccc4c3C2(C)C)=[N+](CCCCS(=O)(=O)[O-])c2ccc3ccccc3c21	-8	2	27	20*	-11	69*	-46
N#C/C(=C\c1c(N2CCCCCC2)nc2ccccn2c1=O)C(=O)NCc1ccco1	3	0	0	0	-10	4	/
CCCCc1ccc(NC(=S)Nc2cccnc2)cc1	-3	-2	0	-8	4	53*	/
CN(C)C(=S)NC1CCS(=O)(=O)C1 (centres undefined)	-4	-2	0	-5	0	4	/
CCN(CC(=O)Nc1ccc(OC)cc1)C(=O)COc1cccc2c1OC(C)(C)C2	-2	-2	-1	6	-2	15	/
COc1ccccc1N1C(=O)C2C(C(=O)c3ccccc3)=NN(c3ccc(C)cc3)C2C1=O (centres undefined)	/	91*	/	/	/	-65	/
CCOC(=O)C1=C(O)c2ccccc2C(=O)/C1=C\c1ccc(C)cc1	-10	111*	-5	-7	1	-152	/
COc1cccc2cc(-c3nnc(-c4ccccc4)o3)c(=O)oc12	-3	-2	0	-3	-1	90*	/
Nc1ncnc2oc(-c3ccco3)c(-c3ccco3)c12	-4	3	1	58*	-24	-58	9
COCOc1ccc(/C=C/C(=O)c2c(OCOC)cc(OCOC)c(CC=C(C)C)c2O)cc1OCOC	/	1	/	/	/	0	/
Cn1c(=O)c2cc3ccc(Cl)cc3nc2n(C)c1=O	/	-1	/	/	/	52*	/
O=[N+]([O-])c1ccc(N/N=C/C=C/c2ccco2)cc1	-9	95*	0	-22	12	-57	/
CC1(C)CC(=O)C2=C(C1)OC(N)=C(C#N)C21CCN(Cc2ccccc2)CC1	1	2	10	-24	32*	1	/
O=C(Nc1ccnn1C1CCN(Cc2cccnc2)CC1)c1ccccc1Cl	-4	-1	-1	18*	-7	-5	-1
COc1ccccc1N/C(N)=N/c1nc(C)cc(C)n1	3	9	2	1	-1	0	/
Cc1ccc(NS(=O)(=O)c2ccc(Cl)c(C(=O)O)c2)cc1S(=O)(=O)N1CCOCC1	-2	1	-1	19*	2	0	-3
Cc1ccccc1N/N=C/c1sc(=O)n(Cc2cccc(C(=O)O)c2)c1Cl	-6	-3	-1	0	-5	29	/
O=C(Nc1ccc(N2CCCCC2)c(Cl)c1)c1ccc2c(c1)OCCO2	-3	13	-1	-4	-7	-7	/
SMILES	Keap1-Nrf2 PPI	CRFBP-R2 agonist	C-LANA FP	Cardiac RTF inh	cardiac RTF act	CRFR2-BP antag	RTF Ca inh conf
O=C(CN1C(=O)/C(=C\c2ccco2)SC1=S)Nc1ccc(O)cc1C(=O)O	-5	1	64*	18*	-9	-8	-3
CCCCCCc1cc2cc(-c3nnc(-c4ccccc4OC)o3)c(=O)oc2cc1O	-9	230*	-1	-11	-1	-302	/
Cn1cc(/C=C2\SC(=S)N(NC(=O)c3ccccc3Cl)C2=O)c2ccccc21	-7	70*	0	-148	74*	-118	/
Cc1ccccc1OCC(=O)Nc1ccc2oc(=O)ccc2c1	3	-1	2	0	-1	0	/
Cc1c(C(=O)Nc2ccc(F)cc2)cn2c(nc3ccccc32)c1C#N	-3	6	3	1	0	-16	/
CCc1ccc([C@@H]2C[C@H]3CN(Cc4ccccc4OC)C(=O)[C@]34CCCN24)cc1	-1	1	1	55*	1	-6	-5
O=C(COc1ccccc1)N1CCN(C(=O)c2ccc([N+](=O)[O-])cc2)CC1	2	0	-3	2	-1	11	/
CC(C(=O)NNS(=O)(=O)c1cccc(C(F)(F)F)c1)n1nnc(N2CCOCC2)n1 (centres undefined)	-6	2	4	-9	27	-8	/
COc1ccccc1CCC(=O)OCC(=O)Nc1c(C)nn(-c2ccccc2)c1C	-1	-1	-1	-19	-7	2	/
c1ccc(Cc2nnc(-c3ccccc3)o2)cc1	4	1	-3	17*	-2	23	-1
COc1cc(CNC2CCCC2)cc(OC)c1	1	0	-1	18*	-2	2	-2
NC(=O)COC(=O)/C=C/c1ccc(S(=O)(=O)N2CCCCCC2)cc1	-4	-1	-2	-3	1	-13	/
COc1ccc2nc(NC(=O)CCNC(=O)c3ccccc3Cl)sc2c1	-4	-2	1	-13	1	19	/
O=C1CC2C(CCC23OCCO3)c2ccc3ccccc3c21 (centres undefined)	-4	-2	-2	-3	-3	-15	/
Cc1ccccc1C(=O)N/N=C1/SCC(=O)N1Cc1ccccc1	0	0	-1	18*	3	5	2
O=C(O)c1cccc(-n2c(/C=C/c3ccccc3)nc3ccccc3c2=O)c1	-5	0	0	5	-5	16	/
Nc1ccc(-c2cnc3ccccc3n2)cc1	/	-1	/	/	/	6	/

High-throughput results deposited in PubChem BioAssay by several laboratories.
